# Screening data: PubChem BioAssay, several laboratories
# HSP90 inh – blocks HSP90-mediated luciferase refolding in reticulocyte lysate; Rabbit reticulocyte lysate, luciferase refolding luminescence, 3 h; inhibition, % at 5.6 µM; hit rate 0.91% among 290,000; AID 1789;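 active = inhibition above the screen-wide mean plus 3 SD, computed separately per campaign, cut at about 16% in these data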;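 also: 0% = DMSO wells and 100% = 60 µM geldanamycin wells; inhibitors lower the luminescence because luciferase stays unfolded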
# LMP1 NFkB inh – inhibitors of Epstein-Barr LMP1-induced NF-kappaB reporter | hit rate 0.69% among 350,000 | LMP1-induced NF-kappaB luciferase reporter cells, luminescence | inhibition, % at 12.5 µM; in the data active = inhibition above about 41%;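 also: 0% = neutral control wells and 100% = reference inhibitor control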
# HSF1 inhib – HSF1 inhibition; NIH3T3-HGL HSE-luciferase, MG132-induced, luminescence 8 h; active compounds read low; AID 2098; activity change, negative = inhibition, % at 7.5 µM (by protocol); hit rate 0.77% among 300,000;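 active = more than half of replicate wells show activity change below -50%, luminescence cut by over half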;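 also: luciferase reports HSF-1 transcriptional activity via heat shock element; 0% = median of DMSO wells and -100% = zero luminescence signal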
# HSF-1 act – increases HSF-1 driven luciferase reporter signal | activation, % at 9 µM | hit rate 1.7% among 300,000 | NIH3T3-HGL HSF-1 luciferase reporter, MG132, 8 h; 100% = twice DMSO control signal;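 active = mean replicate activation of at least 50% with a set share of replicates each reaching 50%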;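 also: 0% = median of the neutral control wells and 100% = twice that signal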
# TWEAK-Fn14 inh – inhibitors of TWEAK-Fn14 interaction signaling | hit rate 2% among 360,000 | inhibition, % at 10 µM | AID 1159606 | TWEAK-stimulated Fn14 reporter cells, luciferase luminescence, 8 h; in the data active = inhibition above about 50%
# TROY signal inh – inhibitors of TROY-dependent NF-kB signaling; Q293 LMP1-TROYcd NF-kB luciferase reporter, 4 h; inhibition, % at 10 µM; hit rate 0.98% among 360,000; AID 1347056;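 active = compounds whose plate-normalised and pattern-corrected inhibition of the luciferase reporter signal at the single screening dose is 50% or more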
# The depositor's hits bear a star; u = inconclusive; x = no result given. A selection: hits, their analogues and other compounds. The true share with any hit is near 4.7%.
SMILES,HSP90 inh,LMP1 NFkB inh,HSF1 inhib,HSF-1 act,TWEAK-Fn14 inh,TROY signal inh
CC12CC(c3ccccc3O1)C(C(=O)NCc1ccccc1)C(=O)N2 (stereo not given),-1,-5,-71*,-76,24,3
COc1ccc(/C=C2\C(=O)NC(=O)c3ccccc32)cc1OC,x,-4,25,25,-14,-8
O=C(/C=C/c1ccccc1)NC(NC(=S)Nc1ccc(C(=O)O)cc1)C(Cl)(Cl)Cl (stereo not given),1,-1,9,19,-3,0
O=C(/C=C/c1ccc(F)cc1)Nc1nc2ccccc2[nH]1,1,x,10,55*,x,x
O=C(Nc1ccc(-c2nc3ccccc3s2)cc1)c1cc(-n2cnnc2)ccc1Cl,6,11,0,-2,95*,53*
O=C(O)c1cc(-c2c[nH]c3ccccc23)nc2ccc3ccccc3c12,2,4,-68*,-75,-3,-21
CCNC(=O)C1CCCN(C(=O)c2cc(OC)c(OC)c(OC)c2)CC1 (stereo not given),x,x,x,x,5,-7
COc1cccc(COC(=O)Nc2ccccc2F)c1,6,-21,45,74*,-29,-35
COc1ccc(NC(=O)c2cc(-c3cc(F)ccc3OC(C)C)n[nH]2)c(C)c1,x,x,x,x,-18,-8
O=C(Nc1nc(-c2ccc(Oc3ccccc3)cc2)cs1)C1=COCCO1,2,9,2,-2,62*,33
CC1=C(CO)C(=O)OC([C@@H](C)C2CC[C@H]3C4C[C@H]5O[C@]56[C@@H](O)C=CC(=O)[C@]6(C)C4CC[C@]23C)C1 (stereo not given in full),x,83*,38,64*,103*,49
COC(=O)[C@H](CCSC)NC(=O)Nc1cccc(C)c1C,-3,6,40,96*,-22,6
Cc1[nH]nc(S(=O)CC(=O)O)c1[N+](=O)[O-] (stereo not given),2,-4,-6,-13,61*,88*
COc1cc(/C=C/C(=O)OCC(=O)c2ccc[nH]2)ccc1O,x,-5,x,x,-6,-36
O=C(O)c1c(F)c(F)cc2ccccc12,-1,-3,-8,-6,107*,-2
Fc1cccc(Cl)c1C1SCc2nc3ccccc3n21 (stereo not given),x,x,x,x,19,7
NC(=O)CCC(C(=O)O)N1C(=O)c2ccc(O)cc2C1=O (stereo not given),0,1,-54*,-63,-9,-19
CCCc1nnc(NC(=O)C(=O)NCCN(C)C)s1,0,6,1,-5,9,-4
Cc1cccc(N=C2NN=C(c3c(C)[nH]c4ccccc34)CS2)c1,-2,-52,-7,33,15,17
COc1ccc(C(=O)OCc2csc(C)n2)c(O)c1,0,-2,26,65*,-13,-51
N#Cc1ccccc1CSc1ccc(-c2nc3ccccc3[nH]2)cn1,5,-10,23,49,59*,59*
Cc1cc(C)cc(C(=O)NC(=S)Nc2ccc3c(c2)OCCO3)c1,2,-9,71,122*,-6,-29
Cc1ccc(C(=O)/C=C/c2cc(Br)cc(Br)c2O)o1,-2,8,72,89*,17,-11
O=C(CCN1CCCO1)N1CCCC(Nc2cccc(F)c2)C1 (stereo not given),x,-8,x,x,-2,-10
COc1ccc(NC(=O)Cn2c(=O)n(CC3CCCO3)c(=O)c3cc(OC)c(OC)cc32)c(OC)c1 (stereo not given),-1,1,-2,2,-51,6
SMILES,HSP90 inh,LMP1 NFkB inh,HSF1 inhib,HSF-1 act,TWEAK-Fn14 inh,TROY signal inh
Cc1ccc(NC(=O)/C=C/c2ccc([N+](=O)[O-])s2)c(C)c1,2,84*,-4,-3,91*,4
COc1ccc(-n2cc([N+](=O)[O-])c(=O)c3ccc(Cl)cc32)cc1,x,-1,-66*,-75,-10,5
Cc1ccc(C(=O)NC2CCCN(c3ccc(C(F)(F)F)cn3)C2)cn1 (stereo not given),2,0,12,54*,-5,-5
CCOC(=O)CCCCCC(=O)Nc1ccc2c(c1)C(=O)N([C@H](C)CO)C[C@H](C)[C@H](CN(C)C(=O)C1CCCCC1)OCCCC[C@@H](C)O2,x,10,x,x,2,0
CCOC(=O)N1CCN(C(=O)C2CCC(CNS(=O)(=O)c3ccc(Cl)cc3)CC2)CC1 (stereo not given),10,-4,-4,-11,51*,x
COc1ccc(OC2(C)CCN(Cc3ccccc3OC(F)F)C2)cc1 (stereo not given),x,x,x,x,2,0
Brc1ccc(OCCOc2cccc3cccnc23)cc1,-2,-21,30,67*,-6,-36
COc1ccccc1NC(=O)COc1ccc(/C=N/NC(=O)CSCc2ccc(Cl)cc2)cc1,-6,8,-8,1,33,51*
Cc1cc(C)n(-c2ccc(C(=O)N3CCc4ccccc43)cc2)n1,-1,-12,20,23,88*,-25
CS(=O)(=O)N(CC(=O)NCC1CCCO1)c1cc(Cl)ccc1Cl (stereo not given),4,-12,18,54*,-4,-12
Cc1csc2ncnc(N3CCN(C(=O)Nc4ccc(OC(F)(F)F)cc4)CC3)c12,3,19,-8,-23,63*,40
CCc1ncc(C(O)c2ccc(Cl)cc2)n1Cc1ccccc1 (stereo not given),x,4,x,x,6,16
COc1cccc(C=Nc2ccc(N3CCOCC3)cc2)c1O,2,1,-19,-20,7,11
O=c1oc2ccc(Br)cc2cc1-c1nc2ccccc2o1,2,-4,-10,-15,-23,-37
COc1ccc(C=C2C(=O)OC(C)(C)OC2=O)cc1OC,2,-7,-4,13,3,-1
CN(C)c1cnn(-c2ccccc2)c(=O)c1Cl,-2,-15,0,1,-8,-23
COc1ccc(-c2ccc(C(=O)Nc3ccc4c(c3)OCO4)c3occc23)c(C)c1,x,x,x,x,4,-48
COc1cc(C(=O)Nc2ccc3c(c2)OCO3)ccc1-n1cnnn1,2,8,-5,4,5,-3
Cc1nc2cc3c(=O)n(C)cnc3cc2n1Cc1ccccc1,x,-3,x,x,-36,-11
CCC(=O)Oc1oc(-c2ccccc2)nc1C=Nc1ccccc1OC,3,0,u,-54,-7,27
O=C(CSc1nnc(-c2ccccc2)o1)c1nnc(-c2ccccc2)o1,-4,-2,8,-9,-1,-7
COc1ccc(CCNC(=O)COc2ccc(N(C)S(=O)(=O)c3ccc(C)cc3)cc2)cc1,0,-3,8,53*,2,16
CCOc1cc(/C=C\[N+](=O)[O-])ccc1OCC(=O)N1CCOCC1,-7,14,189,310*,50,15
Cc1ccc(NC2CCCN(C(=O)C3CCCCC3)C2)cc1C (stereo not given),-3,-9,2,2,69*,-21
CC1(C(=O)NCc2cccs2)CCN1CCc1ccccc1 (stereo not given),x,x,x,x,1,6
